In all, about 33,000 sequences were measured (“E-score (-0.5 to 0.5)”: median about -0.016, highest 2% from about 0.3 on). For the sample, the highest values were picked, then their nearest neighbours and some sequences at random.
biological target: T1, Yer184c (UniProt P39961); assay: PBM E-score (8-mer binding enrichment) (E-score (-0.5 to 0.5)); higher = stronger / more preferred TF binding; settings: protein concentration: 100 nM; construct: GST-full length
T1 sequence: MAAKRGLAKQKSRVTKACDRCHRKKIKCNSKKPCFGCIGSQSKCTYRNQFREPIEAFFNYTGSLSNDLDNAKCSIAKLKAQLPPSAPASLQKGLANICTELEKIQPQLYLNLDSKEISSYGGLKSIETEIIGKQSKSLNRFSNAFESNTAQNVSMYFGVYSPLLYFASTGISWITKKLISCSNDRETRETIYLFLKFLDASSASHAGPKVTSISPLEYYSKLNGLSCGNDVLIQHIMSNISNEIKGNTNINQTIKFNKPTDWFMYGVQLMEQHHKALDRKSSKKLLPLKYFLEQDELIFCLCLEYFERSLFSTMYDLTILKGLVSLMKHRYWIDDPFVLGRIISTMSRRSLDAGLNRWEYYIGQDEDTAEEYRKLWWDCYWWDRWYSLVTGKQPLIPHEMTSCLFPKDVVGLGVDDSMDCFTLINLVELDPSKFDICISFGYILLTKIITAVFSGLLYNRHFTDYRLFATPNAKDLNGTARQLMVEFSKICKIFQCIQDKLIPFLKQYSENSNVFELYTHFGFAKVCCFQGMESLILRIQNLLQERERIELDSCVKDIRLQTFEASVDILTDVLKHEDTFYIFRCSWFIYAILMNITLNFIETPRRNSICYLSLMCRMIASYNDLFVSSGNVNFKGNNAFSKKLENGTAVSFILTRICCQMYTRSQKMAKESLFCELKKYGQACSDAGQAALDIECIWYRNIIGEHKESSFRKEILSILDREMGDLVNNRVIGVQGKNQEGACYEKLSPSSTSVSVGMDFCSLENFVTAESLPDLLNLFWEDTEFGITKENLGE
Experimental: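 Universal 'all 10-mer' protein binding microarrays (Agilent AMADID 015681) probed with GST-tagged S. cerevisiae TFs (full-length or DBD) made by in vitro transcription/translation (PURExpress), about 100-200 nM. Bound TF was detected with fluorescent anti-GST. Each ungapped 8-mer (which stands for itself and its reverse complement) is scored by the PBM enrichment score (E-score), a modified Wilcoxon-Mann-Whitney statistic from -0.5 to +0.5, computed with the Universal PBM Analysis Suite. Scale: above 0.35 generally sequence-specific binding.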

| Sequence | PBM E-score |
| --- | --- |
| GTCCGTTA | 0.207 |
| ATTTCCAC | 0.067 |
| ATTCCGCA | 0.139 |
| GCAAGGGC | -0.274 |
| AAGCCGCA | 0.161 |
| CGGCGCAC | 0.216 |
| CTCCGCAG | -0.136 |
| CTTTCCGA | 0.3 |
| ATGAACAA | 0.154 |
| AACCGGTA | 0.0801 |
| GGCCGGTA | 0.248 |
| CCTAGTTA | 0.0429 |
| CCCGACTC | -0.0899 |
| CGATAAAG | -0.00214 |
| ACCGGCGC | 0.226 |
| ATCCGGGA | 0.258 |
| CTCTAGTC | -0.244 |
| GCCGGAGC | 0.238 |
| ACGGATCG | 0.0937 |
| AAATCCGT | 0.181 |
| CTTCTTGA | -0.0452 |
| AATCTGTA | 0.116 |
| CACTAGGC | -0.175 |
| ACGGCCGT | 0.176 |
| ACCCGGCC | 0.255 |

| Sequence | PBM E-score |
| --- | --- |
| ACAGTAAG | -0.0845 |
| CCGGCACA | 0.314 |
| ATTAACCA | -0.114 |
| GCGGGAAC | -0.00769 |
| GGTTACAA | 0.23 |
| GTGACATA | 0.121 |
| ACTCCGAA | 0.241 |
| AGGAACCG | 0.179 |
| CCTCGGTA | -0.0209 |
| CCCGAGAA | 0.234 |
| AGCTTGGA | -0.226 |
| CGTTCCGC | 0.262 |
| ACCTTGCA | -0.197 |
| GGCGGCGA | 0.0554 |
| ACGTGCCG | 0.233 |
| GCAGGAAA | -0.0351 |
| ATATATCG | 0.312 |
| ATTCGCCC | -0.127 |
| CGAACCCA | -0.0147 |
| ATCGGAAT | 0.379 |
| GTTGCCCA | -0.0158 |
| ACGGAACG | 0.212 |
| AGGAATAC | -0.0183 |
| ATAATAAA | 0.276 |
| CTTCGGCC | 0.272 |

| Sequence | PBM E-score |
| --- | --- |
| CTGCATAA | 0.11 |
| CCGCCGAG | 0.304 |
| TAGCCGAA | 0.276 |
| CACCGGGA | 0.152 |
| CGTTCAGA | -0.0522 |
| CAGATCCC | -0.21 |
| CACCGGAG | 0.173 |
| CGGTCTCA | 0.0469 |
| AATGCCAT | 0.055 |
| ATGCCGAA | 0.408 |
| CCGACTAG | -0.036 |
| GACGGAAA | 0.213 |
| TCGATTAA | 0.148 |
| CGGCGCAA | 0.178 |
| ACCGGATA | 0.187 |
| CCGGCTCG | 0.339 |
| GATGGACA | 0.183 |
| CGACAGTC | -0.182 |
| AACCTATT | -0.139 |
| GAACTTGC | 0.0842 |
| ATTTCTCG | 0.308 |
| AAACTCCT | -0.18 |
| ACCGCGGC | 0.344 |
| ACGACCGG | 0.0371 |
| GCGGATTA | 0.0175 |

| Sequence | PBM E-score |
| --- | --- |
| GACGGATC | 0.115 |
| CGGCACCG | 0.346 |
| CACGGAAA | 0.345 |
| GCCCGAAC | 0.0908 |
| AGGCGATG | -0.0512 |
| ACCAAAGT | -0.0125 |
| AGTCCGGG | 0.212 |
| ATTTGGCA | 0.0517 |
| GTAAGGAA | -0.0396 |
| CATGCTTA | -0.103 |
| CCGGAAAG | 0.312 |
| TCCGGTAA | 0.387 |
| CTAGAAAG | -0.0631 |
| CACCCGGG | 0.189 |
| GACGCATA | 0.0516 |
| CGGTGGTC | -0.0197 |
| CTATTGCC | -0.131 |
| CCGGCCGC | 0.304 |
| CCCTCATA | -0.288 |
| AATGTCCG | 0.283 |
| ATACTCGA | -0.0376 |
| TGGAACCA | 0.138 |
| AACTTTCA | 0.122 |
| AGACCGAA | 0.305 |
| AGCAGCAT | -0.206 |

| Sequence | PBM E-score |
| --- | --- |
| ATCTTCGG | 0.35 |
| GAACGCGC | 0.163 |
| TCTCAAGA | -0.0209 |
| ACCCTACA | -0.0427 |
| AGTTCACG | -0.0529 |
| TATTCGCA | 0.0122 |
| TAAACGGA | 0.311 |
| ACTTATAA | 0.221 |
| CAGGAACC | -0.147 |
| ACTGGCGG | -0.0142 |
| ACCACGGA | 0.107 |
| GATCGGAC | 0.322 |
| TCAGGGGA | -0.252 |
| ACATTAAG | 0.132 |
| GAGAGCGC | -0.218 |
| CACCAGAC | -0.00896 |
| CAACTAGC | 0.0974 |
| AAGAAACC | 0.129 |
| GACCGAAC | 0.33 |
| TGGTAAAA | 0.203 |
| GCCGAAGA | 0.315 |
| AGCCGAAG | 0.14 |
| CGCTATGA | -0.0231 |
| CCTCGGCG | 0.355 |
| GTAGCTAA | -0.0505 |

| Sequence | PBM E-score |
| --- | --- |
| AGCCAGTC | -0.153 |
| GTCTTAAC | -0.122 |
| AAACCCGC | 0.135 |
| CCGGATAA | 0.4 |
| TTAGGCAA | -0.168 |
| CAAGCCGC | -0.0146 |
| GATTGAGC | 0.109 |
| GAACTCAA | 0.0685 |
| GAAGAGTA | 0.113 |
| AGGAACGA | -0.141 |
| CCAAGCGG | -0.15 |
| CCGAGCGA | 0.244 |
| GCTCCGAA | 0.298 |
| CCGTCTCG | 0.159 |
| CCCTCAAG | -0.297 |
| AGAAAGCG | -0.0479 |
| GAACATTC | 0.102 |
| GAGCACCC | -0.141 |
| CCGCGGGA | 0.324 |
| GCTCCGGA | 0.367 |
| CTTTGCCA | 0.034 |
| GTCGCCTA | -0.157 |
| CTGCCGAA | 0.297 |
| TGGCATAA | 0.139 |
| CCTTCCGA | 0.227 |

| Sequence | PBM E-score |
| --- | --- |
| AACATCCG | 0.381 |
| CTGCGGGA | -0.0974 |
| CATCAATC | -0.0552 |
| ACAGCTAA | -0.0181 |
| CCGGCTTA | 0.33 |
| CTAATATA | 0.118 |
| CAGCCTGA | -0.0443 |
| AATTCCGT | 0.328 |
| CCCGAATA | 0.196 |
| GCCGAGAC | 0.327 |
| GGTTCGGA | 0.281 |
| AGGAAATC | 0.0763 |
| AATCCGGG | 0.269 |
| CCGGAGTA | 0.381 |
| ATCAAGCG | 0.0135 |
| ACCGGCCG | 0.413 |
| GAATCCCA | -0.0522 |
| ACCCGAGC | 0.229 |
| AACCGGTT | 0.359 |
| GTAAGGCA | -0.206 |
| CGGAAGCA | 0.332 |
| CAGCGGCG | 0.0785 |
| TCGCCGAA | 0.316 |
| TAAAATTA | 0.341 |
| ATGCGTGA | 0.0231 |

| Sequence | PBM E-score |
| --- | --- |
| GTCGGGAA | 0.0333 |
| ACTCGGCG | 0.325 |
| AGAGGCGC | -0.119 |
| ACCGAAAG | 0.181 |
| AAATGCCG | 0.353 |
| CAGATCGA | -0.0498 |
| CAGAGCAA | 0.108 |
| TGCCCGAA | 0.0801 |
| AATCGGCC | 0.146 |
| CTCTTTCC | -0.089 |
| AAATATGC | 0.0299 |
| TGGCGAAA | 0.0101 |
| ACAAGCGA | -0.015 |
| CCCGGGAA | 0.272 |
| AACCGGGT | 0.202 |
| CCGGTTAA | 0.297 |
| AGAGAGAT | 0.0462 |
| TTAGGAAA | 0.146 |
| ATATAACG | 0.255 |
| CGGCTAGA | 0.306 |
| AAGCCGTA | 0.224 |
| ATCCCTAG | -0.0477 |
| ACGGCAGC | 0.161 |
| GATTCGTA | 0.125 |
| ACCTCAAA | 0.137 |

| Sequence | PBM E-score |
| --- | --- |
| AACCTAAG | -0.181 |
| ACATGCTG | -0.257 |
| AGCTCATG | -0.175 |
| AACGCCGT | 0.119 |
| ACCATTCA | 0.00717 |
| GGGACCGA | 0.158 |
| ATCCCCGG | 0.185 |
| AAGCGCCT | -0.14 |
| ATTCCCCG | 0.117 |
| AACTAGTG | -0.0163 |
| ATCCGCGG | 0.359 |
| CGCCATGA | -0.155 |
| CTCGGCTC | 0.237 |
| ATTCCGGA | 0.436 |
| CCTATCGA | -0.107 |
| TCGGTTCA | 0.148 |
| GGAAATAA | 0.319 |
| CTCGGCCA | 0.204 |
| CACGGGGC | -0.0464 |
| CCCGGCGC | 0.216 |
| AAGTTCCG | 0.307 |
| AGGTAAAG | 0.106 |
| AACCCGGG | 0.325 |

Source: the supplement of paper PMC3334620
